Screening data from PubChem.
Vaccinia stage = blocks a specific stage of Vaccinia orthopoxvirus infection, primary screen, cell-based, single point | Vaccinia-infected cells, mCherry/Venus stage reporter fluorescence; hits give low values | activity change (mCherry), % (concentration not given with the values) | 89,000 tested, 0.01% active; in the data active = activity change below about -37%, passing the limit was not always enough; tested in A549 cells
Large screens that a line does not name were inactive. Not all results are given here.

CO[C@H]1CN(C)C(=O)c2cc(NC(=O)C3CC3)ccc2OC[C@H](C)N(C(=O)c2ccccc2)C[C@H]1C	none
Cc1noc(C)c1NC(=O)N(C)C[C@H]1OCCCC[C@@H](C)Oc2ccc(N(C)C)cc2C(=O)N([C@@H](C)CO)C[C@@H]1C	none
OC[C@H]1[C@@H](c2ccc(-c3ccc(F)cc3)cc2)[C@@H]2CN(Cc3ccccn3)CCCCN12	none
C[C@@H]1CN([C@H](C)CO)C(=O)c2cc(NC(=O)Nc3ccc(F)cc3)ccc2O[C@@H]1CN(C)C(=O)Nc1ccc2c(c1)OCO2	none
C[C@@H]1CN([C@@H](C)CO)C(=O)c2cccc(NC(=O)c3cnccn3)c2O[C@H]1CN(C)S(=O)(=O)c1cn(C)cn1	none
CCC(=O)N1CC2(C1)[C@@H](c1ccc(-c3ccc(C#N)cc3)cc1)[C@@H](CO)N2C(C)=O	none
C[C@H](CO)N1C[C@H](C)[C@H](CN(C)C(=O)C2CCCCC2)Oc2ncc(C3=CCCC3)cc2C1=O	none
Cc1ccc(S[C@]2(C(=O)NC(C)C)CC(=O)N(C(C)C)[C@@H]2c2ccc(CO)cc2I)cc1	none
O=C(N[C@H]1CC[C@@H](CCn2cc(-c3ccccn3)nn2)O[C@H]1CO)c1ccccc1	none
CCCC#Cc1cnc2c(c1)C(=O)N([C@@H](C)CO)C[C@H](C)[C@H](CN(C)S(=O)(=O)c1cccc(OC)c1)O2	none
COc1cccc(-c2cnc3c(c2)C(=O)N([C@@H](C)CO)C[C@H](C)[C@H](CN(C)Cc2cccnc2)O3)c1	none
CCN1[C@@H]2Cn3c(ccc(C4=CCCC4)c3=O)[C@H]1[C@@H](C(=O)NCc1ccccn1)[C@@H]2CO	none
C[C@H]1CN([C@@H](C)CO)C(=O)c2cc(NS(=O)(=O)c3ccc(Cl)cc3)ccc2O[C@H]1CN(C)Cc1ccc2c(c1)OCO2	none
C[C@H](CO)N1C[C@H](C)[C@H](CN(C)CC2CC2)Oc2ccc(NC(=O)Nc3ccc4c(c3)OCO4)cc2CC1=O	none
COC(=O)[C@@H]1[C@@H](CO)[C@@H]2Cn3c(ccc(-c4ccc(F)cc4)c3=O)[C@@H]2N1S(C)(=O)=O	none
CC(C)NC(=O)N(C)C[C@H]1Oc2ccc(NC(=O)CCC(F)(F)F)cc2C(=O)N([C@H](C)CO)C[C@@H]1C	none
C[C@H](CO)N1C[C@H](C)[C@H](CN(C)C(=O)Nc2ccc3c(c2)OCO3)Oc2ccc(NC(=O)Nc3ccc4c(c3)OCO4)cc2C1=O	none
